Compound activity: PubChem, National Center for Advancing Translational Sciences (NCATS)
This is a sample that favours compounds with a hit; in the whole collection about 21% have one here.
AMA1-RON2 inh – inhibitors of Plasmodium falciparum AMA1-RON2 interaction; AlphaScreen AMA1-biotinylated RON2 peptide binding; 0.2% of 360,000 active; Potency, µM (series often up to 58.2 µM), hits mostly inhibitors; note: nearly all actives have a fitted effect of over 45% in size
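AMA1 (3D7) with his tag at 25 nM final met compounds first, then biotinylated RON2 peptide at 25 nM; detection used donor plus acceptor beads, 10 µg/mL apiece, read by AlphaScreen after 30 min at room temperature.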
Shiga toxin inh – inhibitors of Shiga toxin in Vero cells; Vero cells, Shiga toxin protein synthesis inhibition reporter; inhibition, % at 38.7 µM; 9.2% of 290,000 active; in the data active = inhibition mostly above about 28%, no sharp cut-off; inactive = mostly below about 43%
CHX counter – counter-screen for Shiga toxin inhibitors: cycloheximide protein synthesis inhibition. cell reporter, cycloheximide protein synthesis inhibition counterscreen. max response, %. 12% of 300,000 active; in the data active = max response mostly above about 13%, no sharp cut-off; inactive = mostly below about 14%; note: read at 38.3 µM for the half of the compounds with a filed dose
HCV inh – HCV inhibition. Huh7.5.1 HCVcc-Cre infection, luciferase reporter, 44 h. Potency, µM (top dose mostly 41.8 µM), hits mostly inhibitors. 3.4% of 340,000 active
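Compounds are dispensed onto cells plated 4 h earlier at 1,000 per well, with HCVcc-Cre virus (about 0.5 moi) added next. Following 44 h of culture, luminescent signal is measured for 15 sec after 15 min with substrate at room temperature.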
Pf growth 48h – P. falciparum growth inhibition at 48 hours (one generation); P. falciparum luciferase growth in erythrocytes, 48 h; Potency, µM (titrated, usually from 28.7 µM), actives largely listed as inhibitors; 5.9% of 310,000 active
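Luciferase-expressing P. falciparum in infected erythrocytes (2% hematocrit, 0.1% parasitemia final) in RPMI 1640/0.5% Albumax were exposed to compound for 48 hours at 37 C, 5% CO2; growth read as luminescence.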
Pf growth 96h – P. falciparum growth inhibition at 96 hour, primary screen for plastid delayed-death inhibitors | P. falciparum luciferase reporter growth, 96 h | Potency, µM (doses to about 28.7 µM), actives largely listed as inhibitors | 6.9% of 320,000 active | AID 504834
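96 h incubation, 37 C, 5% CO2, of luciferase-reporter P. falciparum-infected RBCs (2% hematocrit, 0.05% parasitemia final) with test compounds; endpoint luminescence.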
A number is an active result; n = inactive; u = inconclusive; x = not tested or not shown; [ ] = another dose, or the depositor's remark. Unless noted, calls come from the whole dose curve; as a rule, active = well fitted curve in the direction sought with a large enough effect; inconclusive = small, poorly fitted or top-dose-only effect, or another doubt; inactive = no such curve, though single readings can be large; an effect the other way counts as inactive or inconclusive.

SMILES | AMA1-RON2 inh | Shiga toxin inh | CHX counter | HCV inh | Pf growth 48h | Pf growth 96h
CC(C)(C)SCCNC(=O)CN(c1ccc(F)cc1)S(=O)(=O)c1ccccc1 | n | n | n | n | u | n
COc1ccc(C(=O)O/N=C(\N)c2ccc(OC)c(OC)c2)cc1 | n | 160 | 27 | n | u | n
CCN(CC)c1ccc(/C=N/NC(=O)c2ccoc2C)cc1 | n | 45 | 25 | n | n | n
CCC(C)NC(=S)Nc1ccc2nc(N3CCOCC3)cc(C)c2c1 (configuration not stated) | n | n | n | 11µM | n[0.00184 µM] | n
Cc1ccc(S(=O)(=O)N2[C@H](CC(=O)c3cccc4ccccc34)OC[C@@H]2C)cc1 | n | x | x | x | x | x
COCC(=O)Nc1c(I)c(C(=O)NC[C@@H](O)CO)c(I)c(C(=O)N(C)C[C@@H](O)CO)c1I | x | x | x | x | n | n
NC1=NC(=O)C(c2ccccc2)(c2ccccc2)S1 | n | x | x | n | x | x
CCOc1cc(OCC)cc(C(=O)N2CCC[C@H]2C(=O)N2CCC[C@H]2C(=O)N[C@@H](C)c2ccccc2)c1 | n | x | x | x | x | x
COC(=O)c1cn(C(=O)c2ccccc2)c2ccccc12 | n | n | n | n | n | n
CCOc1ccc2c(c1)C(N(CCN1CCOCC1)C(=O)Nc1ccccc1)CC(C)(C)O2 (configuration not stated) | n | n | n | n | n | n
O=[N+]([O-])c1ccc(/C=N/NC(=S)Nc2ccc(Cl)cc2Cl)s1 | n | n | n | u | 13µM | 3.3µM
Clc1cccc(Cl)c1CSc1nnc(-c2sccc2-n2cccc2)o1 | n | 95 | 20 | u | u | u
COc1ccc(C(C)=O)c(OC(=O)c2ccc(OC)c(OC)c2)c1 | n | n | n | n | n | n
O=C1NN(C(=O)Nc2ccc(Br)cc2)C(c2ccccc2)C1c1ccccc1 (configuration not stated) | x | 54 | n | x | x | x
CCOP(=O)(OCC)C(NC(=O)c1cccs1)c1ccccc1 (configuration not stated) | n | n | n | n | n | n
COCCN(CC(=O)NC1CCCCC1)C(=O)/C=C/C(=O)c1ccc(OC)cc1O | n | n | n | u | n | u
COc1ccc(/C=C/C(=O)c2ccccc2O)cc1CN1CCOCC1 | n | n | n | u | x | 10µM
CC(=O)Nc1cccc(NC(=O)CS(=O)(=O)c2cn(CC(=O)N(C(C)C)C(C)C)c3ccccc23)c1 | n | n | n | n | u | 11.7µM
O=[N+]([O-])c1cc(C=NN2CCCCCC2)ccc1Cl | 14µM | x | x | u | x | x
Cc1c(C#N)c(O)n(CCO)c(=O)c1N=Nc1ccc2c(c1)COC2=O | u | n | 27 | n | n | n
CN1CCN(c2ncnc3c2ncn3[C@H]2CN(Cc3ccc(-c4ccccc4)cc3)C[C@@H](CO)O2)CC1 | n | x | x | x | x | x
Cc1cc(-n2c(C)cc(C(=O)CSc3nnnn3-c3ccccc3)c2C)no1 | n | n | n | 8.9µM | u | n[5.75 µM]
CCS(=O)(=O)c1nc(S(=O)(=O)c2ccc(Cl)cc2)c(NCCCN2CCOCC2)s1 | n | n | n | n | n | 12µM
COc1ccc(CN2CCNC(=O)C2CC(=O)NCCCC2CCCC2)c(F)c1 (configuration not stated) | n | n | n | n | n | n
C=CCNC(=O)c1oc2ccc(S(=O)(=O)N3CCC4(CC3)OCCO4)cc2c1C | n | n | n | n | u | n
SMILES | AMA1-RON2 inh | Shiga toxin inh | CHX counter | HCV inh | Pf growth 48h | Pf growth 96h
CS(=O)(=O)c1ncc(Cl)c(C(=O)Nc2ccc(OC(F)F)cc2)n1 | n | n | n | u | n | u
COc1cc(CNCCc2c[nH]c3ccccc23)cc(Cl)c1OCC(N)=O | n | n | n | u | u | n
Cc1ccc(C(=O)Nc2nc(-c3ccccn3)cs2)s1 | n | x | x | u | 0.41µM | u
Cc1ccccc1-n1c(O)c(/C=N/Nc2nc3c(c(=O)n(C)c(=O)n3C)n2C)c(=O)[nH]c1=S | n | n | n | n | n | n
CN1C(=O)c2ccccc2NC(=O)C1Cc1ccccc1 (configuration not stated) | n | n | n | n | n | 12µM
O=C(COC(=O)c1ccccn1)Nc1ccc(S(=O)(=O)N2CCOCC2)cc1 | n | n | n | n | n | n
CCCCNc1nnc(SCC(=O)c2c[nH]c3ccccc23)s1 | n[11.6 µM] | n | n | n | 10µM | 8.3µM
Nc1ccn([C@@H]2O[C@H](CNCc3ccc(Oc4cc(-n5cccn5)ncn4)cc3)[C@@H](O)[C@H]2O)c(=O)n1 | n | x | x | x | x | x
COc1cccc(CNC(=O)CSc2nc3ccc(C)cc3[nH]2)c1 | n | n | 17 | n | n | n
O=C(Nc1ccc(N2CCN(Cc3ccccc3F)CC2)cc1)c1ccc([N+](=O)[O-])o1 | n | n | n | u | 1.85µM | u
COc1ccccc1-n1cnc2c(c1=O)c1nc3ccccc3nc1n2-c1ccc(C)c(C)c1 | n | n | n | 7.9µM | u | 10µM
O=C(COc1coc(CN2CCN(c3ccccc3)CC2)cc1=O)Nc1ccccc1 | n | x | x | n | u | u
COc1ccc(NC(=O)N2CCC3(CC2)OCCO3)cc1 | n | n | 27 | n | n | u
Cn1c(/C=C/c2ccccc2)nc2ccccc2c1=O | n | 57 | 28 | u | n | n
COc1cc(C)nc(NC(=S)N(C)C(=O)c2ccccc2)n1 | n | n | n | u | u | n
N=c1oc2ccccc2cc1C(=O)Nc1ccccc1 | n | 116.4 | 45.7 | n | n | u
CC1(C)C(c2cccs2)=NC(c2ccccc2)N1O (configuration not stated) | n | n | n | n | n | 9.3µM
CSc1nc(Oc2ccc(F)cc2)c2ccccc2n1 | n | n | n | u | n | u
CN1CCC(C2(O)c3ccccc3CCc3ccccc32)CC1 | n | 58 | 34 | n | n | n
O=C(CSc1nnc(CNC(=O)c2cccs2)o1)Nc1cccc(Cl)c1 | n | n | n | n | n | n
Cc1ccsc1C(=O)N1CCCC(C)(C(=O)O)C1 (configuration not stated) | n | x | x | x | x | x
CC(C)(C)S(=O)(=O)/C(C#N)=C/c1cccn1S(=O)(=O)c1ccccc1 | n | x | x | x | x | x
Fc1cnc(N2CCN(c3ccccc3)CC2)nc1N1CCN(c2ccccc2)CC1 | n | n | n | u | 13µM | n
CCN(Cc1nc2ccccc2c(=O)[nH]1)C(=O)COc1ccccc1-c1ccccc1 | n | x | x | u | 13.1µM | 9.28µM
O=C1c2ccccc2C(=O)N1CC(O)COc1ccc(Cl)cc1 (configuration not stated) | n | n | 18 | n | n | n
O=C1NC[C@H](Cc2ccccc2)N(C[C@@H]2CCCN2C[C@H](Cc2ccccc2)N2C[C@H](Cc3ccc(O)cc3)N(CCc3ccccc3)C(=O)C2=O)C1=O | n | x | x | x | x | x
CSc1nc2ccccc2c(=O)n1C1CCCCC1 | n | n | n | n | n | 1.47µM
COc1cccc(C(c2nnnn2C2CCCC2)N2CCN(C/C=C/c3ccccc3)CC2)c1OC (configuration not stated) | n | x | x | x | x | x
